Bioassay records from PubChem BioAssay.
In the library only some 3.8% were active in any assay of this set; here they are far more common.
ELG1 repair inh: ELG1-dependent DNA repair inhibition; Potency, µM (titrated, usually from 46.1 µM), for inactives: at the highest dose activity change, negative = inhibition, actives largely listed as inhibitors; 2.3% of 330,000 active; AID 504467; HEK293T ELG1-luciferase reporter, luminescence, 16 h; DNA damage induced by 5-fluorouridine; also: % is scaled to controls: 0 for no effect and ±100 for the full control effect; nearly all actives have a fitted effect of over 55% in size
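Overnight (16 hr) co-exposure of 2,000 cells/well to 5-fluorouridine and compound at 37 °C preceded detection. Luciferase was quantified via ONE-Glo luminescence; loss of signal denotes inhibition.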
Nrf2 ARE act: Nrf2 pathway activation; AREc32 ARE-luciferase reporter (MCF7-derived line), luminescence, 24 h; Potency, µM (titrated, usually from 46.1 µM), without a hit: top-dose activation, usual class: activators; 0.31% of 410,000 active; also: % of control where 0% means no effect; nearly all actives have a fitted effect of over 65% in size
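Nrf2 activation is followed as ARE-luciferase induction in the AREc32 line after one day of compound treatment; luminescence is read with Steady-Glo.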
A549 viability: kills or reduces viability of A549 cells in Nrf2 counter-screen; A549 ARE-Fluc cells, CellTiter-Fluor viability, 18-24 h; Potency, µM (top dose mostly 46 µM), for inactives: top-dose activity change, negative = cytotoxicity, usual class: inhibitors; 0.16% of 390,000 active; AID 504648; also: % is scaled to controls: 0 for no effect and ±100 for the full control effect
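Cytotoxicity counterscreen: CellTiter-Fluor fluorescence was measured in A549 ARE_Fluc cells after 18-24 h of compound exposure in a concentration series. The subsequent BugLite luminescent read reports ARE-luciferase activity.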
IDH1 R132H inh: blocks human mutant IDH1 R132H enzyme; Potency, µM (highest dose often 76.6 µM), for the others: at the top dose activity change, negative = inhibition, usual class: inhibitors; O75874; IDH1-R132H enzyme, NADPH consumption, diaphorase/resazurin fluorescence; 0.093% of 390,000 active; also: % is scaled to controls: 0 for no effect and ±100 for the full control effect; nearly all actives have a fitted effect of over 65% in size
Target sequence (O75874 whole entry R132H, stated change not applied): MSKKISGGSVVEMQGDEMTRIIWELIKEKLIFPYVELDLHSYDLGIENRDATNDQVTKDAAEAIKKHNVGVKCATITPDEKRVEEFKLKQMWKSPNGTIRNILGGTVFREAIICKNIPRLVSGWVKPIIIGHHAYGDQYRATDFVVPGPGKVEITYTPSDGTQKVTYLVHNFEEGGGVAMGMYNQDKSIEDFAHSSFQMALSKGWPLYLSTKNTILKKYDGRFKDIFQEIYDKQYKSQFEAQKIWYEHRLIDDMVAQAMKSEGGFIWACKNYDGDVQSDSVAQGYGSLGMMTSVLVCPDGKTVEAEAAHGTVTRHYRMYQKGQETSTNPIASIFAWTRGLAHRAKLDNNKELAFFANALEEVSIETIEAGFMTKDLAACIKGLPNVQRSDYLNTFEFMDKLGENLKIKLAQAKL
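IDH1-R132H (0.5 ug/mL) preincubated 30 min with compound, then NADPH (0.016 mM) and alpha-KG (2 mM) added; 80 min at RT, pH 7.5. Remaining NADPH coupled via diaphorase/resazurin to fluorescence (540/590 nm); concentration-response curves normalized to no-enzyme control.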
Nrf2 block: Nrf2 pathway inhibition; A549 ARE-Fluc reporter, luciferase luminescence, 18-24 h; 2.1% of 360,000 active; Potency, µM (titrated, usually from 46 µM), for inactives: at the highest dose activity change, negative = inhibition, most hits filed as inhibitors; also: % is scaled to controls: 0 for no effect and ±100 for the full control effect; nearly all actives have a fitted effect of over 60% in size
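A549 ARE_Fluc cells, 5000/well, 5% FBS OPTI-MEM; compounds in dose-response, 18-24 h at 37 °C/5% CO2; CellTiter-Fluor viability read (Ex 405/Em 525), then BugLite luciferase luminescence = Nrf2 activity.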
* hit, by the source's call; ! = a repeat was not active; [ ] = dose if it differs, or a comment. Calls follow the shape of the dose curve; as a rule, active = well fitted curve in the direction sought with a large enough effect; inconclusive = small, poorly fitted or top-dose-only effect, or another doubt; inactive = no such curve, though single readings can be large; an effect the other way counts as inactive or inconclusive. Potency is read from the fitted curve at half-maximal effect.

For CSC1=NC(C)(C)C=C(/C=C/c2ccc(Cl)cc2)N1 the results were ELG1 repair inh -12.6%, Nrf2 ARE act 5.62µM*, A549 viability -0.9%, IDH1 R132H inh 3.0% and Nrf2 block -1.9%.
For CCOC(=O)c1ccc(NC(=O)Cn2ncc(Cl)c(Cl)c2=O)cc1 the results were ELG1 repair inh inconclusive, Nrf2 ARE act inconclusive, A549 viability 0.8%, IDH1 R132H inh 0.0% and Nrf2 block inconclusive.
For COc1ccc(NC(=O)C2(c3cccs3)CCOCC2)cc1Cl the results were Nrf2 ARE act 0.9%, A549 viability 0.3% and IDH1 R132H inh 23.8%.
CCN(CC)S(=O)(=O)c1ccc(N2CCOCC2)c(NC(=O)Cc2cccc3ccccc23)c1 was read as ELG1 repair inh 7.31µM*, Nrf2 ARE act 0.5%, A549 viability 10.2%, IDH1 R132H inh 1.9% and Nrf2 block 8.3%.
For Cc1onc(-c2ccccc2)c1C(=O)N/N=C/c1c[nH]c2ccccc12 the results were ELG1 repair inh inconclusive, Nrf2 ARE act 8.4%, A549 viability inconclusive, IDH1 R132H inh 20.8% and Nrf2 block 14.6µM*.
For CCn1c(SCC(=O)Nc2cccc(NC(=O)c3cccs3)c2)nnc1-c1ccncc1 the results were ELG1 repair inh 18.4µM*, Nrf2 ARE act 1.9%, A549 viability 2.7% and IDH1 R132H inh 9.8%.
Screening CCOc1ccccc1CNC(=O)C1CCCN(c2nnc(C)c3c(C)n(-c4ccccc4)nc23)C1 (stereo not given) returned ELG1 repair inh inconclusive, Nrf2 ARE act 2.8%, A549 viability inconclusive, IDH1 R132H inh 9.8% and Nrf2 block 23.1µM*!.
Screening CC1(C)CC(=O)C2=C(C1)NC(Nc1nc3ccccc3o1)=NC2c1ccccc1 (stereo not given) returned A549 viability -2.6% and Nrf2 block 3.6%.
Screening COc1ccc(Cn2c(=O)[nH]c3cc(C(=O)N4CCN(c5cc(Cl)ccc5C)CC4)ccc3c2=O)cc1 returned Nrf2 ARE act 0.6%, A549 viability -1.5%, IDH1 R132H inh -1.6% and Nrf2 block 1.6%[9.27 µM].
For COc1ccc(C(=O)/C=C2\Sc3ccccc3N2C)cc1 the results were ELG1 repair inh inconclusive, Nrf2 ARE act 4.2%, A549 viability -11.7%, IDH1 R132H inh 31.3% and Nrf2 block inconclusive.
CC(=O)Nc1ccc(NC(=O)Cn2nc([N+](=O)[O-])c(Br)c2C)cc1 was read as ELG1 repair inh 4.5%, Nrf2 ARE act 5.6%, A549 viability -9.9%, IDH1 R132H inh -7.7% and Nrf2 block -7.1%.
For O=c1[nH]nc(CNc2cccc(C(F)(F)F)c2)c2ccccc12 the results were ELG1 repair inh inconclusive, Nrf2 ARE act 3.0%, A549 viability 0.0%, IDH1 R132H inh -0.6% and Nrf2 block 13µM*.
CN1CCN(Cc2nc3ccccc3c(=O)n2Cc2nc(-c3ccccc3F)cs2)CC1 was read as ELG1 repair inh 16.4µM*, Nrf2 ARE act inconclusive, A549 viability inconclusive, IDH1 R132H inh 0.9% and Nrf2 block 8.6%.
CC(C)c1ccc(NC(=O)C2CCCN(S(=O)(=O)c3cccc4nsnc34)C2)cc1 (stereo not given) was read as Nrf2 ARE act 0.4%, A549 viability 0.8%, IDH1 R132H inh -10.4% and Nrf2 block 7.5%.
For COc1cccc(C(=O)Oc2c(CN3CCOCC3)cc(Cl)c3cccnc23)c1 the results were ELG1 repair inh 18.4µM*, Nrf2 ARE act -0.7%, A549 viability inconclusive, IDH1 R132H inh 3.2% and Nrf2 block inconclusive.
Screening CC(C)(C)OC(=O)n1c2ccsc2c2cnn(Cc3ccccc3F)c(=O)c21 returned A549 viability -2.3% and Nrf2 block -9.3%.
For CS(=O)(=O)c1ccc(Cl)c(NC(=O)COC(=O)c2cccc(C#N)c2)c1 the results were ELG1 repair inh 0.0%, Nrf2 ARE act 0.5%, A549 viability 0.4%, IDH1 R132H inh 1.6% and Nrf2 block -7.8%.
For COc1cc(-c2nc(-c3ccccc3)c(-c3cc([N+](=O)[O-])ccc3C)[nH]2)cc(OC)c1OC the results were ELG1 repair inh 7.31µM*, Nrf2 ARE act 5.5%, A549 viability -16.6%, IDH1 R132H inh 1.2% and Nrf2 block inconclusive.
For Cc1ccc(Nc2c(-c3ccc(C)s3)nc3ncccn23)cc1 the results were Nrf2 ARE act 6.0%, A549 viability 0.9%, IDH1 R132H inh -4.1% and Nrf2 block -11.0%.
Screening COc1cccc(N2CCN(C(=O)C3CCC(CNS(=O)(=O)c4ccc(Br)s4)CC3)CC2)c1 (stereo not given) returned Nrf2 ARE act -0.4%, A549 viability -19.8%, IDH1 R132H inh -9.3% and Nrf2 block 16.4µM*.
For Cc1cc(N/N=C/c2ccccc2O)c2ccccc2n1 the results were ELG1 repair inh -6.1%, Nrf2 ARE act 0.9%, A549 viability -22.0%, IDH1 R132H inh 1.9% and Nrf2 block 18.4µM*.
`Cc1cccc(CN2C(=O)/C(=C\c3ccc(C(=O)NCCN4CCOCC4)cc3)Sc3ccccc32)c1` gave ELG1 repair inh 20.6µM*, Nrf2 ARE act -1.7%, A549 viability -23.1%, IDH1 R132H inh -7.5% and Nrf2 block inconclusive.
For Cn1cccc1/C=N\NC(=O)C1COc2ccc(C(C)(C)C)cc2O1 (stereo not given) the results were ELG1 repair inh -19.0%, Nrf2 ARE act 3.7%, A549 viability 1.3%, IDH1 R132H inh -12.2% and Nrf2 block 18.6%.
`CCOC(=O)c1c(C)[nH]c(C(=O)C(C)Cl)c1C` (stereo not given) gave ELG1 repair inh 6.4%, Nrf2 ARE act 17.8µM*, A549 viability -2.0%, IDH1 R132H inh 6.4% and Nrf2 block -11.2%.
For CCOc1cccc2sc(N(Cc3cccnc3)C(=O)C3CCCCC3)nc12 the results were Nrf2 ARE act 3.8%, A549 viability -0.2% and IDH1 R132H inh -13.4%.
Screening Cc1ccc(-c2nc(NC(=O)c3nn(C)cc3[N+](=O)[O-])sc2C)cc1 returned ELG1 repair inh 16.4µM*, Nrf2 ARE act -5.2%, A549 viability inconclusive, IDH1 R132H inh -1.2% and Nrf2 block 18.4µM*.
CCCCOc1ccc(C(=O)NCC2(N3CCN(C)CC3)CCCCC2)cc1 was read as Nrf2 ARE act 2.9%, A549 viability -10.0%, IDH1 R132H inh 0.4% and Nrf2 block inconclusive.
`O=C(N/N=C/c1cn(Cc2ccccc2)c2ccccc12)c1cccnc1` gave ELG1 repair inh 16.9%, Nrf2 ARE act 7.1%, A549 viability -19.6%, IDH1 R132H inh 4.5% and Nrf2 block inconclusive.
For O=C(NC(=S)Nc1cccc(S(=O)(=O)NC2=NCCC2)c1)c1cc(-c2ccco2)nc2ccccc12 the results were ELG1 repair inh inconclusive, Nrf2 ARE act 18.6%, A549 viability -8.0%, IDH1 R132H inh 0.0% and Nrf2 block inconclusive.
Cc1ccc(C(=O)NCc2ccccn2)o1 was read as ELG1 repair inh 11.5%, Nrf2 ARE act -0.5%, A549 viability -4.4%, IDH1 R132H inh -1.0% and Nrf2 block -3.4%.
